Assay results published in PubChem BioAssay.
Unmarked numbers belong to inactive results.

assay: A549 lung cancer cell viability effects, profiling panel, resazurin fluorescence, 24 h, PK04 Diversity Set (AID 1171); conditions: higher = more signal, called active from +8 up or from −8 down; also: test concentration not given here

Row | Structure (SMILES) | z-score
1 | COc1ccc(C(=O)Nc2ccc3c(c2)[C@]2(O[C@@H](CCO)[C@H]([Si](C)(C)c4ccc(OC)cc4)[C@H]2C)C(=O)N3Cc2ccccc2)cc1 | -2.42
2 | COc1ccc([Si](C)(C)[C@@H]2[C@@H](CCO)O[C@]3(C(=O)N(Cc4ccccc4)c4ccc(N5CCCCC5=O)cc43)[C@H]2C)cc1 | -1.88
3 | C#CCNS(=O)(=O)N(C)C | 0.943
4 | COCCCNC(=O)[C@]1(CCS(=O)(=O)c2ccccc2)N=C(c2ccc(OCCCO)cc2)O[C@@H]1c1ccccc1 | -0.243
5 | CC(=O)NCCCC[C@@H]1NC(=O)[C@@H]2C[C@H](C(=O)NCCCC[N+](C)(C)C)[C@H](c3cccc(OCCO)c3)N2C1=O | -0.485
6 | CCCC[C@@H](O)C1=C(COc2ccccc2)Cn2c(=O)n(-c3ccccc3)c(=O)n2[C@H]1CO | -0.515
7 | C=CCOC(=O)[C@H]1[C@@H]2C(=O)O[C@@H](c3ccccc3)[C@@H](c3ccccc3)N2[C@@H](c2ccc(OCCOC(=O)[C@H]3C[C@H]4C(=O)N[C@@H](CCCCN(C)C)C(=O)N4[C@H]3c3ccc(O)cc3)cc2)[C@]12C(=O)Nc1ccccc12 | 0.232
8 | C=CCNC(=O)[C@H]1[C@@H]2C(=O)O[C@@H](c3ccccc3)[C@@H](c3ccccc3)N2[C@@H](c2ccc(OCCO)cc2)[C@]12C(=O)N(C(=O)OCCOC)c1ccc(C#CC3=CCCCC3)cc12 | 0.248
9 | COC(=O)[C@@]1(Cc2ccccc2)[C@H]2c3cc(C(=O)N4CCCC4)n(Cc4ccc(OC(F)(F)F)cc4)c3C[C@H]2CN1C(=O)c1ccccc1 | -1.46
